Reference: PubChem BioAssay (Tox21)
A number with no mark means an inactive call. Inconclusive results are not listed. A call without a number means that no potency is given here. Active and inactive are the calls of the source. Unless noted, calls come from the whole dose curve; as a rule, active = well fitted curve in the direction sought with a large enough effect in the repeat runs; inconclusive = weak or mixed curves; inactive = no such curve, though single readings can be large; an effect the other way counts as inactive or inconclusive. Where a SMILES comes first, the peptide text is derived from it. [ ]: non-standard residue; d: D form. pGlu = O=C1CC[C@@H](C(=O)O)N1

Legend:
[1] = qHTS assay to identify small molecule agonists of the hypoxia (HIF-1) signaling pathway - cell viability counter screen (AID 1224844; calls by dose curve; note: nearly all actives have a fitted effect of over 50% in size)
How it was run: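 Luminescent ATP content (CellTiter-Glo, 30 min, room temperature) served as the viability measure in HRE-bla ME-180 cells exposed to compounds for 17 hrs in low-serum medium (0.5% dialyzed FBS).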

[2] = qHTS assay to identify small molecule agonists of H2AX (AID 1224845; active = well fitted activation curve with a large enough effect in the signal ratio in the repeat runs, not every such curve was filed as active; the % refers to the signal ratio; note: potency is the fitted concentration of half-maximal effect)
How it was run: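 Wild-type CHO-K1 cells, plated overnight, exposed 3hr at 37C to 15 concentrations (0.76% DMSO final). Lysed, then HTRF anti-pH2AX (S139) cryptate and anti-H2AX-d2 antibodies, 24 hr room temperature; 665/620 nm emission read.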

[3] = qHTS assay to identify small molecule agonists of the hypoxia (HIF-1) signaling pathway (AID 1224846; active = well fitted activation curve with a large enough effect in the signal ratio in the repeat runs, not every such curve was filed as active; the % refers to the signal ratio)
How it was run: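 Measured by blue/green FRET after loading CCF4-AM: beta-lactamase expressed from a hypoxia response element in ME-180 cells. Test agents were delivered in DMSO and left 17 hrs; cells had been plated 5 hrs earlier in low-serum (0.5% dialyzed FBS) medium.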

[4] = qHTS assay to identify small molecule agonists of H2AX - cell viability counter screen (AID 1224847; calls by dose curve; note: top concentration of the series differs between compounds; nearly all actives have a fitted effect of over 30% in size)
How it was run: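 Wild-type CHO-K1 cells (10% FBS medium) were plated overnight at 37C, exposed to compounds at 15 concentrations for 3 hr at 37C (0.76% DMSO final), and viability was read as CellTiter-Glo luminescence after 30 min at room temperature.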

[5] = qHTS assay to identify small molecule antagonists of the estrogen related receptor (ERR) signaling pathway from Tox21 library (AID 1224848); note: nearly all actives have a fitted effect of over 50% in size
How it was run: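 Luminescent reporter read-out (ONE-Glo) from NTP's ERR cell line after 18 h treatment at 37 C with DMSO-dissolved Tox21 compounds; cells pre-plated 6 h beforehand at 2,000 per well.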

[6] = qHTS assay to identify small molecule agonists of the estrogen related receptor (ERR) signaling pathway from Tox21 library (AID 1224849; calls by dose curve; note: nearly all actives have a fitted effect of over 15% in size)
How it was run: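 We plated ERR reporter cells, waited 6 h, added compounds in DMSO by pin tool and incubated them 18 h at 37 C. ONE-Glo was then added and luminescence read after 30 min.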

[7] = qHTS RealTime-Glo MT Cell Viability Assay in HepG2 cells - 24 hour (AID 1224867); note: nearly all actives have a fitted effect of over 50% in size
How it was run: (§1)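 Cell number in HepG2 cultures estimated from NanoLuc luminescence generated by metabolic reduction of a prosubstrate by living cells. The homogeneous, nonlytic format allowed repeated reads at 0, 8, 16, 24, 32 and 40 h of compound exposure.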

[8] = qHTS RealTime-Glo MT Cell Viability Assay in HEK293 cells - 32 hour (AID 1224868); note: top concentration of the series differs between compounds; nearly all actives have a fitted effect of over 50% in size
How it was run: (§2)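 Homogeneous bioluminescent viability format in HEK293 cells (600 cells/well). Following 5 h at 37 C/5% CO2, 23 nL compound was pintooled; the signal was measured repeatedly during 40 h incubation.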

[9] = A CellTox Green Cytotoxicity Assay to monitor cytotoxicity in HEK293 cells - 0 hour (AID 1224869); note: nearly all actives have a fitted effect of over 50% in size
How it was run: (§3)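 Each value comes from one timepoint of a single continuous run in which HEK293 cells with CellTox Green were exposed to compound for up to 40 h at 37 C, dye fluorescence rising with cell death.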

[10] = qHTS RealTime-Glo MT Cell Viability Assay in HepG2 cells - 40 hour (AID 1224870); note: nearly all actives have a fitted effect of over 50% in size
How it was run: (§4)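 HepG2 cells (600/well) mixed with RealTime-Glo MT reagent, settled 5 h at 37 C/5% CO2 before compound addition. Nonlytic NanoLuc luminescence from viable-cell prosubstrate reduction read repeatedly during 40 h treatment at 37 C.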

[11] = A CellTox Green Cytotoxicity Assay to monitor cytotoxicity in HEK293 cells - 40 hour (AID 1224871); note: nearly all actives have a fitted effect of over 45% in size
How it was run: as §3

[12] = qHTS RealTime-Glo MT Cell Viability Assay in HEK293 cells - 16 hour (AID 1224872)
How it was run: as §2

[13] = qHTS RealTime-Glo MT Cell Viability Assay in HepG2 cells - 8 hour (AID 1224873); note: nearly all actives have a fitted effect of over 55% in size
How it was run: as §4

[14] = qHTS RealTime-Glo MT Cell Viability Assay in HEK293 cells - 40 hour (AID 1224874); conditions: RealTime-Glo luminescence; max response: stronger effect = lower value; note: nearly all actives have a fitted effect of over 50% in size
How it was run: (§5)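 qHTS format; HEK293 cells with NanoLuc/prosubstrate reagent, 37 C/5% CO2 for 5 h pre-dosing; compounds 23 nL in DMSO; luminescence at each time point reflects viable cells.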

[15] = A CellTox Green Cytotoxicity Assay to monitor cytotoxicity in HEK293 cells - 24 hour (AID 1224875); note: series mostly up to about 77 µM; nearly all actives have a fitted effect of over 45% in size
How it was run: as §3

[16] = A CellTox Green Cytotoxicity Assay to monitor cytotoxicity in HepG2 cells - 16 hour (AID 1224876); note: nearly all actives have a fitted effect of over 45% in size
How it was run: (§6)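 Continuous culture of HepG2 cells with a membrane-impermeant DNA dye; rising fluorescence marks dead cells. Compound exposure lasted up to 40 h at 37 C, with reads every 8 h from 0 h.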

[17] = qHTS RealTime-Glo MT Cell Viability Assay in HepG2 cells - 32 hour (AID 1224877); note: nearly all actives have a fitted effect of over 55% in size
How it was run: as §1

[18] = A CellTox Green Cytotoxicity Assay to monitor cytotoxicity in HepG2 cells - 24 hour (AID 1224878); note: nearly all actives have a fitted effect of over 45% in size
How it was run: as §6

[19] = A CellTox Green Cytotoxicity Assay to monitor cytotoxicity in HepG2 cells - 40 hour (AID 1224879); note: nearly all actives have a fitted effect of over 40% in size
How it was run: as §6

[20] = qHTS RealTime-Glo MT Cell Viability Assay in HEK293 cells - 0 hour (AID 1224880)
How it was run: as §5

Row | Structure (SMILES) | Potency [1] | Potency [2] | outcome [3] | outcome [4] | Potency [5] | outcome [6] | outcome [7] | Potency [8] | outcome [9] | Potency [10] | Potency [11] | Potency [12] | outcome [13] | max response [14] [%] | outcome [15] | outcome [16] | Potency [17] | outcome [18] | Potency [19] | Potency [20]
1 | OCCCCCO | inactive | inactive | inactive | inactive | inactive | inactive | inactive | inactive | inactive | inactive | inactive | inactive | inactive | 4.41 | inactive | inactive | inactive | inactive | inactive | inactive
2 | CCN1C=CN(C)C1C (centres undefined) | inactive | inactive | inactive | inactive | inactive | inactive | inactive | inactive |  | inactive | inactive | inactive | inactive | 0.14 | inactive | inactive | inactive | inactive | inactive | inactive
3 | CC(=O)Oc1cccc(C)c1 | inactive | inactive | inactive | inactive | inactive | inactive | inactive | inactive | inactive | inactive | inactive | inactive | inactive | 2.59 | inactive | inactive | inactive | inactive |  | inactive
4 | CC(C)(N)C#N | inactive | inactive | inactive | inactive | inactive |  | inactive | inactive |  | inactive | inactive | inactive | inactive | -0.492 | inactive | inactive | inactive | inactive | inactive | inactive
5 | Nc1c2c(nc3c1CCC3)CCCC2 | inactive | inactive | inactive | inactive | inactive | inactive | inactive | inactive | inactive |  | inactive | inactive | inactive | 0.303 | inactive | inactive | inactive | inactive | inactive | inactive
6 | CCNC(=O)[C@@H]1CCCN1C(=O)[C@H](CCCN=C(N)N)NC(=O)[C@H](CC(C)C)NC(=O)CNC(=O)[C@H](Cc1ccc(O)cc1)NC(=O)[C@H](CO)NC(=O)[C@H](Cc1c[nH]c2ccccc12)NC(=O)[C@H](Cc1cnc[nH]1)NC(=O)[C@@H]1CCC(=O)N1 ([pGlu]HWSYGLRP-NHEt) | inactive | inactive | inactive | inactive | inactive |  | inactive | inactive | inactive | inactive | inactive | inactive | inactive | 7.73 | inactive | inactive | inactive | inactive | inactive | inactive
7 | CC(=O)c1ccccc1[N+](=O)[O-] | inactive | inactive | inactive | inactive | inactive | inactive |  | inactive | inactive | inactive | inactive | inactive | inactive | 21.1 | inactive | inactive | inactive | inactive |  | inactive
8 | O=S(=O)(O)c1cccc(S(=O)(=O)O)c1 | inactive | inactive | inactive | inactive | inactive |  |  | inactive | inactive | inactive | inactive | inactive | inactive | 15.6 | inactive | inactive | inactive | inactive | inactive | inactive
9 | Nc1ccn([C@@H]2O[C@H](CO)[C@@H](O)[C@@H]2O)c(=O)n1 | inactive | 20.1 µM (active) | inactive | inactive | inactive |  |  | inactive | inactive | inactive | inactive | inactive | inactive | 6.05 | inactive | inactive | inactive | inactive | inactive | inactive
10 | CCCCCC(=O)OCCc1ccccc1 | inactive | inactive | inactive | inactive | inactive |  |  | inactive | inactive | inactive | inactive | inactive | inactive | 5.56 | inactive | inactive | inactive | inactive |  | inactive
11 | CC(C)COC(=O)c1ccc(N)cc1 | inactive | inactive | inactive | inactive | inactive |  |  | inactive | inactive |  | inactive | inactive | inactive | -12.8 | inactive | inactive | inactive | inactive | inactive | inactive
12 | CCOC(=O)COC(=O)c1ccccc1C(=O)OCC | inactive | inactive | inactive | inactive | inactive |  |  | inactive | inactive | inactive | inactive | inactive | inactive | 11 | inactive | inactive | inactive | inactive |  | inactive
